# About 83,000 compounds went through this panel and 20% of them were active in at least one assay; those are over-represented in the sample as a whole.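 Activity criterion: percent growth below 10, measured after cells in 96-well plates were exposed to a single compound concentration for 48 hours.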 Values without a mark were called inactive. Calls of active or inactive are those of the source.
# System: RPMI-8226 leukemia
# Assay: NCI-60 one-dose screen, 48 h (100 = growth as untreated, 0 = no growth, -100 = all killed)
# Settings: 10 µM
# Description: Growth inhibition of the RPMI-8226 human tumor cell line is measured as a screen for anti-cancer activity. Cells are grown in 96 well plates and exposed to the test compound for 48 hours. Compounds are tested at a single concentration, which is 10^-5 M for most compounds. The reported endpoint is percent growth (GI% or GIPRCNT), where numbers from 0 - 100% represent growth inhibition, and numbers from -100% - 0 represent cell death. For example, a value of 40 represents 60% growth inhibition. A value of 0 means no net growth occurred over the course of the experiment. A value of -40 indicates 40% of cells at the beginning of the experiment died by the end of the experiment. A value of -100 means all cells are dead at the end of the experiment.
# NCI-60 Human Tumor Cell Lines Screen was performed using the standard one-dose NCI protocol, which is described in more detail at https://dtp.cancer.gov/discovery_development/nci-60/default.htm.
# Compounds with GIPRCNT values below 10 were considered active. Activity score was based on GIPRCNT using the following formula: […]
# Score is 0 for GIPRCNT values of 100 or above, 50 for GIPRCNT values of 0, and 100 for GIPRCNT values of -100.
row,SMILES,growth
1,CC(=O)COc1ccc(Cl)cc1Cl,86.7%
2,O=C(NCCCNS(=O)(=O)c1ccc(Cl)cc1)Nc1ccc(-n2cc(-c3ccncc3)c(-c3ccc(Cl)c(O)c3)n2)cc1,18.7%
3,COc1ccc(N(C)c2ncnc3occ(C)c23)cc1,-36.1% (active)
4,N#Cc1ccc(C(=O)CSc2nccc(Nc3ccc(C(=O)O)cc3)n2)cc1,108%
5,COc1ccc(/C(=N\N)C(=O)c2ccccc2)cc1 (tested in a mixture with another compound),90%
6,COc1cc(/C=C2\CCCC3=C2NC(N)=NC3c2cc(OC)c(OC)c(OC)c2)cc(OC)c1OC (stereo not given),-15.4% (active)
7,N=C1S/C(=C/c2ccc(-c3ccc4c(c3)C(=O)NC4=O)o2)C(=O)N1c1ccc(Br)cc1,38.8%
8,OC(CNc1ccnc2cc(Cl)ccc12)CNC1CCCCC1 (stereo not given),65%
9,COc1cc2cc(Oc3ccc(NC(=O)Nc4ccc(Cl)c(Cl)c4)cc3)c(C)nc2cc1OC,4.2% (active)
10,Nc1nc(Cl)nc2c1ncn2C1O[C@H](CO)[C@@H](O)[C@@H]1F (stereo not given in full),105%
11,CS(=O)(=O)c1nccc(-c2c(-c3ccc(OCCc4ccccc4)cc3)nc3sccn23)n1,94.8%
12,CN(C)CCOc1cccc(-c2nc3sccn3c2-c2ccnc(S(C)(=O)=O)n2)c1,94.7%
13,Cc1n[nH]c(C)c1N=Nc1cccc2c1C(=O)c1ccccc1C2=O,104%
14,NS(=O)(=O)Oc1ccc2c(ccn2C(=O)C23CC4CC(CC(C4)C2)C3)c1,110%
15,O=[N+]([O-])c1cc(Cl)cc(Cl)c1O,103%
16,COc1cccc(N=Nc2cccc(OC)c2)c1,87%
17,CN(C)CCCOc1cccc(NC2=C(Cl)C(=O)C(Nc3cccc(OCCCN(C)C)c3)=C(Cl)C2=O)c1,-47.5% (active)
18,CC(C)(C)c1ccc(S(=O)(=O)N[C@H]2CC[C@H]3[C@@H]4CCc5cc(OS(=O)(=O)O)ccc5[C@H]4CC[C@]23C)cc1,34.1%
19,COC(=O)c1c[nH]c2cc(OC(C)C)c(OC(C)C)cc2c1=O,96.9%
20,COc1ccc(/C=C2\CCCC3=C2NC(N)=NC3c2ccc(OC)cc2)cc1 (stereo not given),57.7%

row,SMILES,growth
1,CC(C)c1ccc(C(C)C(=O)N(CC2=C(C(C)c3ccccn3)c3ccccc3C2)C(C)C)cc1 (stereo not given),14.6%
2,Nc1nccc(OCCO)n1,108%
3,CC(=O)Nc1ccc(CC[C@H]2CCC/C=C/[C@@H]3C[C@H](O)C[C@H]3[C@H](O)/C=C/C(=O)O2)cc1,3.69% (active)
4,CC(C)CCN(CCC(C)C)CC(=O)Nc1ccc(S(=O)(=O)c2ccc(NC(=O)CN(CCC(C)C)CCC(C)C)cc2)cc1,-22.4% (active)
5,CC(C)N(CCOc1ccc(-c2nc3sccn3c2-c2ccnc(S(C)(=O)=O)n2)cc1)C(C)C,71.2%
6,O=C(CNc1nnc(-c2cccnc2SCc2ccccc2)s1)Nc1nc(Cl)cc(Cl)n1,108%
7,CC(C)[N+]1(C)C2CC[C@@H]1CC(OC(=O)C(CO)c1ccccc1)C2 (stereo not given in full),101%
8,NC1=NC(c2ccccc2)C2=C(N1)/C(=C/c1ccccc1)CCC2 (stereo not given),-7.58% (active)
9,COc1cc(-c2nn(-c3cccc(NC(=O)CCNc4ccc(N5CCOCC5)cc4)c3)cc2-c2ccncc2)ccc1Cl,15.5%
10,C=C(C)[C@@H]1CC[C@]2(COCCC#N)CC[C@]3(C)[C@H](CC[C@@H]4[C@@]5(C)Cc6c([nH]c7ccccc67)C(C)(C)[C@@H]5CC[C@]43C)[C@@H]12,86.1%
11,CCCCC1(O)CCCCC1,101%
12,CCOC(=O)c1cc(C(=O)c2cc(OC)cc(OC)c2)n2nc(C)ccc12,12.2%
13,Clc1nc2ccc(Br)cc2cc1-c1nc2ccccc2[nH]1,70.4%
14,CC1/C=C/C=C/C=C/C=C/C=C/C=C/C=C/C(O[C@@H]2O[C@H](C)[C@H](O)[C@@H](O)[C@@H]2N)CC(O)C(C(=O)O)C(O)CC(=O)CC(O)CC(O)CC(O)CC(=O)CCCC(=O)CC(=O)OC1C(C)CC(C)C(O)CC(=O)c1ccc(N)cc1 (stereo not given in full),-43.7% (active)
15,COc1ccc2c(c1)OC(N)=C(C#N)C2c1cc(OC)c(OC)c(OC)c1 (stereo not given),11.6%
16,O=C(NCCNC(=O)c1ccc(F)cc1)Nc1ccc(-n2cc(-c3ccncc3)c(-c3ccc(Cl)c(O)c3)n2)cc1,-35.6% (active)
17,COc1cc2c(cc1NC(=O)C(Cl)Cl)-c1ccc(NC(=O)C(Cl)Cl)cc1C2,1.01% (active)
18,C=CCN(CC=C)C(=O)[C@H](CC)[C@@H]1CC[C@@H](C)[C@@H]([C@H](C)[C@@H](O)[C@@H](C)C(=O)[C@H](CC)C2O[C@]3(C=CC(=O)[C@]4(CC[C@@](C)([C@H]5CC[C@](O)(CC)[C@H](C)O5)O4)O3)[C@H](C)C[C@@H]2C)O1 (stereo not given in full),-23% (active)
19,C#CC(C)(O)[C@@H]1C[C@H](CC(=O)O)C1(C)C (stereo not given in full),109%
20,CN(C)CCN(Cc1ccccc1)c1ccc2ccccc2n1,89.5%

# From PubChem BioAssay (NCI)
